# Measured values as given in PubChem BioAssay AID449728 (The Scripps Research Institute Molecular Screening Center, 2010).
# Out of some 330,000 compounds screened, about 900 (0.27%) were called active. Only a selection was taken, and actives are over-represented in it overall. Unmarked numbers belong to inactive results.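 The calls were made as follows: active = inhibition above the campaign's mean inhibition across all tested compounds plus 3 SD (cut at about 9.9% in these data); inactive = the rest.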
# Test: bacterial viability reduction in E. coli – absorbance, OD600, counter-screen for AddAB inhibitor project, primary screen (AID 449728);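 also: uninfected addAB+ strain grown without phage in ampicillin broth; 0% = DMSO wells and 100% = ciprofloxacin 0.95 µg/ml wells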
# Conditions: E. coli V3065 growth, 18 h, at 11.9 µM, active compounds read high
row,SMILES,inhibition
1,CCCCNC(=O)c1cn(CC)c2cc(N3CCN(C(=O)c4ccco4)CC3)c(F)cc2c1=O,5.88%
2,O=C(NCc1ccccn1)Nc1ccc(Cl)cc1,-3.41%
3,NNC(=O)c1ccc(COCC(F)(F)C(F)F)cc1,3.04%
4,CCn1c(/C=C/c2ccc([N+](=O)[O-])o2)nc2ccccc2c1=O,21.6% (active)
5,C/C(CC(C)C)=N\Oc1nc(C)cc(C)n1,0.81%
6,O=S(=O)(c1ccc(Br)cc1)n1ccc2ccccc21,0.82%
7,CN1CCN(C(=O)c2cnn(-c3ccccc3)c2NC(=O)c2ccc([N+](=O)[O-])cc2)CC1,-0.94%
8,C=CC1=C(C(=O)O)N2C(=O)[C@@H](NC(=O)/C(=N/OCC(=O)O)c3csc(N)n3)[C@H]2SC1,97.6% (active)
9,Cc1nn2c3cc(N4CCOCC4)ccc3nc2c2ccccc12,0.55%
10,C=CCNC(=O)c1cc(-c2ccccc2O)on1,85.1% (active)
11,CCCCN(CC)CCNC(=O)c1[nH]c(C)c(C(C)=O)c1C,-0.92%
12,Cc1cccc(NC(=O)c2ccc([N+](=O)[O-])o2)c1,27.2% (active)
13,CCC1C(=O)NCCN1C(=O)c1ccc2nc(Cc3ccc(OC)cc3)oc2c1 (stereo unspecified),-0.08%
14,COc1ccc(C)cc1N(CC(=O)NC(C)c1ccccc1)S(C)(=O)=O (stereo unspecified),0.84%
15,COC(=O)c1ccc(COC(=O)c2cnccn2)cc1,-0.61%
16,O=C1CN(C(=O)COC(=O)C2CC(=O)N(Cc3ccco3)C2)c2ccccc2N1 (stereo unspecified),-0.37%
17,Cc1ccc(NC(=O)CCCNC(=O)c2ccc(Cl)cc2)cc1S(=O)(=O)N1CCOCC1,-1.94%
18,CCOC(=O)c1c(CC(C)C)csc1/N=C/C1=C(O)CCCC1=O,-1.62%
19,CONC(=O)c1cc(OCC(F)(F)F)ccc1OCC(F)(F)F,-0.41%
20,Cc1ccc(OC(=O)c2ccccc2C(=O)OCC(F)(F)C(F)F)cc1,0.25%
21,COCCCNC(=O)C1CCC(CNS(=O)(=O)c2ccc(OC)cc2)CC1 (stereo unspecified),-1.01%

row,SMILES,inhibition
1,CSCCC(NS(=O)(=O)/C=C/c1ccccc1)C(=O)N1CCC(C)CC1 (stereo unspecified),-0.42%
2,CSC(=S)N/N=C/c1c[nH]c2ccccc12,12.8% (active)
3,CN(C)[C@@H]1C(=O)C(C(N)=O)=C(O)[C@@]2(O)C(=O)C3=C(O)c4c(O)ccc(Cl)c4[C@@H](O)[C@H]3C[C@@H]12,102% (active)
4,CC(=O)Nc1ccc(NC(=O)COc2ccc(S(=O)(=O)NC(C)c3ccccc3)cc2)cc1 (stereo unspecified),2.38%
5,COc1ccc(-c2ccc(CCC(=O)O)n2NC(=O)c2ccc(C(C)(C)C)cc2)cc1,2.02%
6,COc1ccc(NC(=O)CCn2ccnc2)c(OC)c1,-1.17%
7,CC(=O)c1c(C)n([O-])c2ccccc2[n+]1=O,30.7% (active)
8,CC(=O)NC12CC3CC(C1)CC(C(=O)N1CCN(S(=O)(=O)c4cccs4)CC1)(C3)C2,-1.77%
9,O=C(CSc1ccc(-c2ccccc2)nn1)NCC1CCCO1 (stereo unspecified),0.59%
10,COc1ccc(CCNC(=O)/C(C#N)=C2\N=C(NC(=O)c3cccs3)c3ccccc32)cc1,-0.34%
11,COCCNS(=O)(=O)c1cc(Br)ccc1OC,-1.08%
12,Nc1nonc1-n1nnc(C(=O)N/N=C/c2cc(Br)ccc2O)c1CSC1=NCCS1,12.6% (active)
13,O=C(Nc1cccnc1Cl)c1cc(-c2ccccc2O)on1,-1.11%
14,O=C(Cn1cc(C(=O)c2cccs2)c2ccccc21)NCc1cccs1,0.18%
15,O=C(NCc1cccs1)c1ccc2c(c1)ncn2C1CCCC1,-2.5%
16,CCOC(=O)c1ccc(NC(=O)Cn2cnc3cc(C)c(C)cc32)cc1,16.7% (active)
17,CCc1c(C)nc2ncnn2c1N1CCC(C(=O)NCc2ccc3c(c2)OCO3)CC1,-1.08%
18,Cc1cc(C(=O)N/N=C/c2ccccn2)c2ccccc2n1,-0.17%
19,COC(=O)c1ccc(COC(=O)CNC(=O)c2cccc(OC)c2)o1,-0.35%
20,COc1ccc(C(=O)CC(=O)C(=O)Nc2cc([N+](=O)[O-])ccc2OC)cc1,-2.64%
